Experimental data from the supplement of paper PMC11172423.

The molecules below were run on Madurella mycetomatis MM55 (assay: growth relative to untreated control; higher = less inhibition, active = 20 or less). Conditions: 100 µM.
Summary of the method: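 Growth was expressed as metabolic activity relative to the untreated growth control, with both corrected using a blank of medium plus dye. Hyphal fragments of M. mycetomatis MM55 or F. senegalensis CBS197.79 were suspended to 68–72% transmission at 660 nm in colourless RPMI 1640 containing L-glutamine and MOPS. In 96-well plates they were exposed to compound at 100 or 25 µM for 7 days at 37 °C, and viability was read with MTS (2 h, 490 nm) or resazurin (600 nm).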
For `O=C(c1ccc(Nc2nccc(-c3cc(Cl)cc(C(F)(F)F)c3)n2)cc1)N1CC(O)C1`, the growth was 85.6% (inactive).
`Cc1ccc(Cl)cc1NC(=O)c1c(-c2ccccc2Cl)noc1C` was tested, and the growth was 131% (inactive).
For `Nc1nc(Nc2ccc3c(c2)CC[C@@H](N2CCCC2)CC3)nn1-c1cc2c(nn1)-c1ccccc1CCC2`, the growth was 4.45% (active).
`OC1(CN2CCC(Oc3cccc(C(F)(F)F)c3)CC2)CCNC1` (stereo unspecified) was tested, and the growth was 12.9% (active).
For `COc1ccc(-c2ccc3c(-c4ccc(F)cc4)cnc(N)c3c2)cn1`, the growth was 38.6% (inactive).
`CN(c1ncc2nc(Nc3cc(Cl)cc(C(F)(F)F)c3)n(C3CCNCC3)c2n1)C1CC1` was tested, and the growth was 5.99% (active).
In the case of `COc1cc2c3cc1Oc1c(OC)c(OC)cc4c1[C@@H](Cc1ccc(O)c(c1)Oc1ccc(cc1)C[C@@H]3N(C)CC2)N(C)CC4`, the growth is reported as 5.99% (active).
With `C[C@@H]1CCCN1CCc1cc2cc(-c3ccc(C#N)cc3)ccc2o1` the growth was 4.57% (active).
For `CCN1C(=O)N(CCC(C)C)C2(CCN(Cc3cc(O)cc(Cl)c3)CC2)C1=O`, the growth was 104% (inactive).
In the case of `O=C(Nc1ccc(Cl)c(C(F)(F)F)c1)Nc1ccc(Cl)c(C(F)(F)F)c1`, the growth is reported as 49.6% (inactive).
For `Cc1cnc2nc(NC3COc4ccccc43)nc(NC(C3CC3)C3CC3)c2c1` (stereo unspecified), the growth was 8.15% (active).
`O=C(NC(CCO)C1CCCCC1)c1cc2ccc(C(F)(F)F)cc2[nH]1` (stereo unspecified) was tested, and the growth was 85.3% (inactive).
With `Cc1cccc(C=NNc2cc(N3CCOCC3)nc(OCCc3ccccn3)n2)c1` the growth was 10.4% (active).
`Nc1nc2ccccc2n1CC(O)c1ccc(Cl)cc1Cl` (stereo unspecified) was tested, and the growth was 6.46% (active).
For `CCOc1cc([C@@H](CS(C)(=O)=O)N2C(=O)c3cccc(NC(C)=O)c3C2=O)ccc1OC`, the growth was 90.4% (inactive).
For `C[C@@H](O[C@H]1OCCN(Cc2n[nH]c(O)n2)[C@H]1c1ccc(F)cc1)c1cc(C(F)(F)F)cc(C(F)(F)F)c1`, the growth was 5.09% (active).
For `CN(C)C[C]1[CH][CH][CH][C]1CNc1ccnc2cc(Cl)ccc12.[CH]1[CH][CH][CH][CH]1.[Fe]`, the growth was 39.8% (inactive).
`CCc1ccc2c(c1O)CCN(C)C2Cc1ccccc1Cl` (stereo unspecified) was tested, and the growth was 6.23% (active).
For `Cc1nn(C2CCS(=O)(=O)C2)c(C)c1C1Nc2ccccc2C(=O)N1Cc1ccc2c(c1)OCO2` (stereo unspecified), the growth was 91.4% (inactive).
`Cc1ccc(NC(=O)c2ccc(CN3CCN(C)CC3)cc2)cc1Nc1nccc(-c2cccnc2)n1` was tested, and the growth was 70.7% (inactive).
`Cc1cccc(-c2noc(-c3ccccc3)n2)c1` was tested, and the growth was 68.5% (inactive).
For `CC(C)(C)NC(=O)N[C@H](C(=O)N1C[C@H]2[C@@H]([C@H]1C(=O)NC(CC1CCC1)C(=O)C(N)=O)C2(C)C)C(C)(C)C` (stereo partly specified), the growth was 81.9% (inactive).
In the case of `COc1ccc(C(=O)N2CCC3(CC2)C(=O)N(CC(=O)NCC2CCCCC2)CN3c2ccccc2)c(OC)c1`, the growth is reported as 50.8% (inactive).
`CC(C)(C)NCc1cc(Nc2ccnc3cc(Cl)ccc23)c2c(c1O)CCCC2` was tested, and the growth was 95.1% (inactive).
`O=C(Nc1ncccc1O)c1ccc(N2CCOCC2)nc1` was tested, and the growth was 95.8% (inactive).
For `CCCCCOc1ccc(-c2ccc(-c3ccc(C(=O)N[C@H]4C[C@@H](O)[C@@H](O)NC(=O)[C@@H]5[C@@H](O)[C@@H](C)CN5C(=O)[C@H]([C@@H](C)O)NC(=O)[C@H]([C@H](O)[C@@H](O)c5ccc(O)cc5)NC(=O)[C@@H]5C[C@@H](O)CN5C(=O)[C@H]([C@@H](C)O)NC4=O)cc3)cc2)cc1`, the growth was 54.2% (inactive).
For `CCC1=C(c2ccc(C)cc2)S(=O)(=O)N=C1N1CCC(C(=O)NCCN2CCCCC2C)CC1` (stereo unspecified), the growth was 81.9% (inactive).
For `CS(=O)(=O)NC1CCN(C(=O)c2ccc(Nc3nccc(-c4cc(Cl)cc(C(F)(F)F)c4)n3)cc2)C1` (stereo unspecified), the growth was 95.4% (inactive).
`Clc1ccc2c(N3CCN(CCCN4CCN(c5ccnc6cc(Cl)ccc56)CC4)CC3)ccnc2c1` was tested, and the growth was 86.7% (inactive).
With `CCN1CCC(c2cc(C)c3nc(-c4cc5c(C)nc(C)cn5n4)cc(=O)n3c2)CC1` the growth was 89.8% (inactive).
`O=C(Nc1ccc([N+](=O)[O-])cc1Cl)c1cc(Cl)ccc1O` was tested, and the growth was 4.72% (active).
In the case of `FC(F)(F)c1ccnc(Nc2cn3cc(-c4ccc(N5CCOCC5)nc4)ccc3n2)n1`, the growth is reported as 132% (inactive).
In the case of `CN(C)CCCN1c2ccccc2CCc2ccc(Cl)cc21`, the growth is reported as 3.39% (active).
`NS(=O)(=O)OC[C@@H]1C[C@@H](n2ccc3c(N[C@H]4CCc5ccccc54)ncnc32)C[C@@H]1O` was tested, and the growth was 99.5% (inactive).
In the case of `CCO[C@@H]1[C@@H](OC)[C@H](C)O[C@@H](O[C@@H]2C[C@H]3CC[C@@H]4[C@@H](C=C5C(=O)[C@H](C)[C@@H](O[C@H]6CC[C@H](N(C)C)[C@@H](C)O6)CCC[C@H](CC)OC(=O)C[C@H]54)[C@@H]3C2)[C@@H]1OC`, the growth is reported as 128% (inactive).
For `CC[C@H](NC(=O)c1cc2c(F)cccc2[nH]1)c1ccccc1`, the growth was 5.18% (active).
